# Source: paper PMC11006913
# Numbering of substitutions follows the chain as printed.
# What was measured:
# Assay in all cases: PBM; 200 nM protein, PBS
# Conditions in all cases: dsDNA, one strand shown
# SHOX [1] = molecular target: SHOX (Homo sapiens, UniProt O15266 103-189)
# HOXC9 [2] = molecular target: HOXC9 (Homo sapiens, UniProt P31274 178-260, K195R)
# HOXC9 [3] = molecular target: HOXC9 (Homo sapiens, UniProt P31274 178-260)
# SHOX [4] = molecular target: SHOX (Homo sapiens, UniProt O15266 103-189, R173C)
# SHOX (Homo sapiens, UniProt O15266 103-189, R173C), sequence (O15266 103-189 R173C): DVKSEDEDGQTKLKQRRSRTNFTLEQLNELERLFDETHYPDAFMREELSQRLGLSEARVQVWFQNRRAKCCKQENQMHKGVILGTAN
# HOXC9 [5] = molecular target: HOXC9 (Homo sapiens, UniProt P31274 178-260, R193K)
# HOXC9 (Homo sapiens, UniProt P31274 178-260, R193K), sequence (P31274 178-260 R193K): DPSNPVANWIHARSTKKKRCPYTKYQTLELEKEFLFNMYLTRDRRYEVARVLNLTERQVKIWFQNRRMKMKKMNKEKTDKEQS
# HOXC9 [6] = molecular target: HOXC9 (Homo sapiens, UniProt P31274 178-260, R222W)
# HOXC9 (Homo sapiens, UniProt P31274 178-260, R222W), sequence (P31274 178-260 R222W): as the sequence (P31274 178-260 R193K) above, with K16R, R45W counted along it
# CRX [7] = molecular target: CRX (Homo sapiens, UniProt O43186 26-111)
# CRX (Homo sapiens, UniProt O43186 26-111), sequence (O43186 26-111): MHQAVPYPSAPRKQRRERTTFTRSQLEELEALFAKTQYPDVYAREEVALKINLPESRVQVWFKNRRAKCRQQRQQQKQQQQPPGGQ
# CRX [8] = molecular target: CRX (Homo sapiens, UniProt O43186 26-111, E42D)
# CRX (Homo sapiens, UniProt O43186 26-111, E42D), sequence (O43186 26-111 E42D): as the sequence (O43186 26-111) above, with E17D counted along it
# CRX [9] = molecular target: CRX (Homo sapiens, UniProt O43186 26-111, R41L)
# CRX (Homo sapiens, UniProt O43186 26-111, R41L), sequence (O43186 26-111 R41L): as the sequence (O43186 26-111) above, with R16L counted along it
# SIX6 [10] = molecular target: T1, SIX6 (Homo sapiens, UniProt O95475 114-200, L167I)
# T1 sequence: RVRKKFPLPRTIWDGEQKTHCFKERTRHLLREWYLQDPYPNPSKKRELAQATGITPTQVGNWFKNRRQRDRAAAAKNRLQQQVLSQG
# SIX6 [11] = molecular target: T2, SIX6 (Homo sapiens, UniProt O95475 114-200, L143V)
# T2 sequence: T1 sequence with L30V, I54L
# SIX6 [12] = molecular target: T3, SIX6 (Homo sapiens, UniProt O95475 114-200, H141N)
# T3 sequence: T1 sequence with H28N, I54L
# SIX6 [13] = molecular target: T4, SIX6 (Homo sapiens, UniProt O95475 114-200, T165P)
# T4 sequence: T1 sequence with T52P, I54L
# SIX6 [14] = molecular target: T5, SIX6 (Homo sapiens, UniProt O95475 114-200, L167M)
# T5 sequence: T1 sequence with I54M
# SIX6 [15] = molecular target: T6, SIX6 (Homo sapiens, UniProt O95475 114-200, L143M)
# T6 sequence: T1 sequence with L30M, I54L
# SIX6 [16] = molecular target: T7, SIX6 (Homo sapiens, UniProt O95475 114-200, L143I)
# T7 sequence: T1 sequence with L30I, I54L
# SIX6 [17] = molecular target: T8, SIX6 (Homo sapiens, UniProt O95475 114-200, T165G)
# T8 sequence: T1 sequence with T52G, I54L
# HOXA2 [18] = molecular target: HOXA2 (Homo sapiens, UniProt O43364 129-215, R185T)
# HOXA2 (Homo sapiens, UniProt O43364 129-215, R185T), sequence (O43364 129-215 R185T): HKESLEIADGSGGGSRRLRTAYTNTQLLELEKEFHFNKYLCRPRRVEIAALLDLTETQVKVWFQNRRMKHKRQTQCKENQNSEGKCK
# SIX6 [19] = molecular target: T9, SIX6 (Homo sapiens, UniProt O95475 114-200, T139Q)
# T9 sequence: T1 sequence with T26Q, I54L
# MSX2 [20] = molecular target: MSX2 (Homo sapiens, UniProt P35548 130-214, R199I)
# MSX2 (Homo sapiens, UniProt P35548 130-214, R199I), sequence (P35548 130-214 R199I): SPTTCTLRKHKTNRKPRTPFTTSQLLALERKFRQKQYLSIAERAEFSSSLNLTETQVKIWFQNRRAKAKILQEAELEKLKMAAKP
# SIX6 [21] = molecular target: T10, SIX6 (Homo sapiens, UniProt O95475 114-200, T165A)
# T10 sequence: T1 sequence with T52A, I54L
# HOXA2 [22] = molecular target: HOXA2 (Homo sapiens, UniProt O43364 129-215, R185K)
# HOXA2 (Homo sapiens, UniProt O43364 129-215, R185K), sequence (O43364 129-215 R185K): as the sequence (O43364 129-215 R185T) above, with T57K counted along it
# MSX2 [23] = molecular target: MSX2 (Homo sapiens, UniProt P35548 130-214)
# MSX2 (Homo sapiens, UniProt P35548 130-214), sequence (P35548 130-214): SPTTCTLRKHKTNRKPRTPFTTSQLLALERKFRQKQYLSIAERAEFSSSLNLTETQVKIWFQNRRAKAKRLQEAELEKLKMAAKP
# SIX6 [24] = molecular target: T11, SIX6 (Homo sapiens, UniProt O95475 114-200, L167V)
# T11 sequence: T1 sequence with I54V
# SIX6 [25] = molecular target: T12, SIX6 (Homo sapiens, UniProt O95475 114-200)
# T12 sequence: T1 sequence with I54L
# SIX6 [26] = molecular target: T13, SIX6 (Homo sapiens, UniProt O95475 114-200, T165I)
# T13 sequence: T1 sequence with T52I, I54L
# MSX2 [27] = molecular target: MSX2 (Homo sapiens, UniProt P35548 130-214, F161Y)
# MSX2 (Homo sapiens, UniProt P35548 130-214, F161Y), sequence (P35548 130-214 F161Y): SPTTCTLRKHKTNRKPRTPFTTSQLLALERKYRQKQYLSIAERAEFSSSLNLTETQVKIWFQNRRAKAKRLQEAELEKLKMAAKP
# HOXA2 [28] = molecular target: HOXA2 (Homo sapiens, UniProt O43364 129-215, Y150S)
# HOXA2 (Homo sapiens, UniProt O43364 129-215, Y150S), sequence (O43364 129-215 Y150S): as the sequence (O43364 129-215 R185T) above, with Y22S, T57R counted along it
# HOXA2 [29] = molecular target: HOXA2 (Homo sapiens, UniProt O43364 129-215)
# HOXA2 (Homo sapiens, UniProt O43364 129-215), sequence (O43364 129-215): as the sequence (O43364 129-215 R185T) above, with T57R counted along it
# HOXA7 [30] = molecular target: HOXA7 (Homo sapiens, UniProt P31268 116-202)
# HOXA7 (Homo sapiens, UniProt P31268 116-202), sequence (P31268 116-202): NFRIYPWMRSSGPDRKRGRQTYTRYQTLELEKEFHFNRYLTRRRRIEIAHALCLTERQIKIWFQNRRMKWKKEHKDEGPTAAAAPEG
# HOXA7 [31] = molecular target: HOXA7 (Homo sapiens, UniProt P31268 116-202, W177C)
# HOXA7 (Homo sapiens, UniProt P31268 116-202, W177C), sequence (P31268 116-202 W177C): as the sequence (P31268 116-202) above, with W62C counted along it
# NKX3-2 [32] = molecular target: NKX3-2 (Homo sapiens, UniProt P78367 192-278, P234S)
# NKX3-2 (Homo sapiens, UniProt P78367 192-278, P234S), sequence (P78367 192-278 P234S): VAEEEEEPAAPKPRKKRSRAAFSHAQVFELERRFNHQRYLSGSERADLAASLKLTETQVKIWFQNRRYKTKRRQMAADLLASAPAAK
# NKX3-2 [33] = molecular target: NKX3-2 (Homo sapiens, UniProt P78367 192-278)
# NKX3-2 (Homo sapiens, UniProt P78367 192-278), sequence (P78367 192-278): as the sequence (P78367 192-278 P234S) above, with S43P counted along it
# HOXA4 [34] = molecular target: HOXA4 (Homo sapiens, UniProt Q00056 201-287, W262R)
# HOXA4 (Homo sapiens, UniProt Q00056 201-287, W262R), sequence (Q00056 201-287 W262R): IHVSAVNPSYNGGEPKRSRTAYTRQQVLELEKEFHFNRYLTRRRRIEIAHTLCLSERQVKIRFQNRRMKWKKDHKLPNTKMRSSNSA
# HOXA4 [35] = molecular target: HOXA4 (Homo sapiens, UniProt Q00056 201-287, R217L)
# HOXA4 (Homo sapiens, UniProt Q00056 201-287, R217L), sequence (Q00056 201-287 R217L): as the sequence (Q00056 201-287 W262R) above, with R17L, R62W counted along it
# HOXA4 [36] = molecular target: HOXA4 (Homo sapiens, UniProt Q00056 201-287)
# HOXA4 (Homo sapiens, UniProt Q00056 201-287), sequence (Q00056 201-287): as the sequence (Q00056 201-287 W262R) above, with R62W counted along it
# HOXA4 [37] = molecular target: HOXA4 (Homo sapiens, UniProt Q00056 201-287, W262F)
# HOXA4 (Homo sapiens, UniProt Q00056 201-287, W262F), sequence (Q00056 201-287 W262F): as the sequence (Q00056 201-287 W262R) above, with R62F counted along it
# SHOX (Homo sapiens, UniProt O15266 103-189), sequence (O15266 103-189): as the sequence (O15266 103-189 R173C) above, with C71R counted along it
# HOXC9 (Homo sapiens, UniProt P31274 178-260), sequence (P31274 178-260): as the sequence (P31274 178-260 R193K) above, with K16R counted along it
# HOXC9 (Homo sapiens, UniProt P31274 178-260, K195R), sequence (P31274 178-260 K195R): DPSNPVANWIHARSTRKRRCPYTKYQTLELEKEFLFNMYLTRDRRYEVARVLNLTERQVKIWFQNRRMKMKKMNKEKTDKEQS
sequence,measurement,setting,value
CGCAGTGC,binding signal,SHOX [1],"7.16 upbm affinity estimate (log intensity, higher = more binding, comparable within an allelic series)"
same,binding signal,HOXC9 [2],"9.74 upbm affinity estimate (log intensity, higher = more binding, comparable within an allelic series)"
same,binding signal,HOXC9 [3],"9.67 upbm affinity estimate (log intensity, higher = more binding, comparable within an allelic series)"
same,binding signal,SHOX [4],"7.23 upbm affinity estimate (log intensity, higher = more binding, comparable within an allelic series)"
same,binding signal,HOXC9 [5],"9.78 upbm affinity estimate (log intensity, higher = more binding, comparable within an allelic series)"
same,binding signal,HOXC9 [6],"9.73 upbm affinity estimate (log intensity, higher = more binding, comparable within an allelic series)"
CAGTCGCG,binding signal,SHOX [1],"7 upbm affinity estimate (log intensity, higher = more binding, comparable within an allelic series)"
same,binding signal,CRX [7],"8.23 upbm affinity estimate (log intensity, higher = more binding, comparable within an allelic series)"
same,binding signal,CRX [8],"8.35 upbm affinity estimate (log intensity, higher = more binding, comparable within an allelic series)"
same,binding signal,SHOX [4],"7.2 upbm affinity estimate (log intensity, higher = more binding, comparable within an allelic series)"
same,binding signal,CRX [9],"8.3 upbm affinity estimate (log intensity, higher = more binding, comparable within an allelic series)"
GGAGCGGA,binding signal,SHOX [1],"7.25 upbm affinity estimate (log intensity, higher = more binding, comparable within an allelic series)"
same,binding signal,SIX6 [10],"9.19 upbm affinity estimate (log intensity, higher = more binding, comparable within an allelic series)"
same,binding signal,SIX6 [11],"8.94 upbm affinity estimate (log intensity, higher = more binding, comparable within an allelic series)"
same,binding signal,SIX6 [12],"9.15 upbm affinity estimate (log intensity, higher = more binding, comparable within an allelic series)"
same,binding signal,SIX6 [13],"8.85 upbm affinity estimate (log intensity, higher = more binding, comparable within an allelic series)"
same,binding signal,SIX6 [14],"9.13 upbm affinity estimate (log intensity, higher = more binding, comparable within an allelic series)"
same,binding signal,SIX6 [15],"9.14 upbm affinity estimate (log intensity, higher = more binding, comparable within an allelic series)"
same,binding signal,SIX6 [16],"9.05 upbm affinity estimate (log intensity, higher = more binding, comparable within an allelic series)"
same,binding signal,SIX6 [17],"9.13 upbm affinity estimate (log intensity, higher = more binding, comparable within an allelic series)"
same,binding signal,HOXA2 [18],"7.31 upbm affinity estimate (log intensity, higher = more binding, comparable within an allelic series)"
same,binding signal,SIX6 [19],"9.15 upbm affinity estimate (log intensity, higher = more binding, comparable within an allelic series)"
same,binding signal,MSX2 [20],"9.51 upbm affinity estimate (log intensity, higher = more binding, comparable within an allelic series)"
same,binding signal,SIX6 [21],"9.08 upbm affinity estimate (log intensity, higher = more binding, comparable within an allelic series)"
same,binding signal,SHOX [4],"7.2 upbm affinity estimate (log intensity, higher = more binding, comparable within an allelic series)"
same,binding signal,HOXA2 [22],"10.3 upbm affinity estimate (log intensity, higher = more binding, comparable within an allelic series)"
same,binding signal,MSX2 [23],"9.6 upbm affinity estimate (log intensity, higher = more binding, comparable within an allelic series)"
same,binding signal,SIX6 [24],"9.14 upbm affinity estimate (log intensity, higher = more binding, comparable within an allelic series)"
same,binding signal,SIX6 [25],"9.16 upbm affinity estimate (log intensity, higher = more binding, comparable within an allelic series)"
same,binding signal,SIX6 [26],"9.13 upbm affinity estimate (log intensity, higher = more binding, comparable within an allelic series)"
same,binding signal,MSX2 [27],"9.62 upbm affinity estimate (log intensity, higher = more binding, comparable within an allelic series)"
same,binding signal,HOXA2 [28],"10.5 upbm affinity estimate (log intensity, higher = more binding, comparable within an allelic series)"
same,binding signal,HOXA2 [29],"7.46 upbm affinity estimate (log intensity, higher = more binding, comparable within an allelic series)"
GCCTCGCC,binding signal,SHOX [1],"7.06 upbm affinity estimate (log intensity, higher = more binding, comparable within an allelic series)"
same,binding signal,CRX [7],"8.26 upbm affinity estimate (log intensity, higher = more binding, comparable within an allelic series)"
same,binding signal,HOXA7 [30],"8.38 upbm affinity estimate (log intensity, higher = more binding, comparable within an allelic series)"
same,binding signal,CRX [8],"8.29 upbm affinity estimate (log intensity, higher = more binding, comparable within an allelic series)"
same,binding signal,MSX2 [20],"9.34 upbm affinity estimate (log intensity, higher = more binding, comparable within an allelic series)"
same,binding signal,SHOX [4],"7.02 upbm affinity estimate (log intensity, higher = more binding, comparable within an allelic series)"
same,binding signal,MSX2 [23],"9.36 upbm affinity estimate (log intensity, higher = more binding, comparable within an allelic series)"
same,binding signal,MSX2 [27],"9.46 upbm affinity estimate (log intensity, higher = more binding, comparable within an allelic series)"
same,binding signal,HOXA7 [31],"8.26 upbm affinity estimate (log intensity, higher = more binding, comparable within an allelic series)"
same,binding signal,NKX3-2 [32],"10.6 upbm affinity estimate (log intensity, higher = more binding, comparable within an allelic series)"
same,binding signal,CRX [9],"8.24 upbm affinity estimate (log intensity, higher = more binding, comparable within an allelic series)"
same,binding signal,NKX3-2 [33],"10.4 upbm affinity estimate (log intensity, higher = more binding, comparable within an allelic series)"
CGAGCGCC,binding signal,SHOX [1],"7.01 upbm affinity estimate (log intensity, higher = more binding, comparable within an allelic series)"
same,binding signal,HOXA4 [34],"9.78 upbm affinity estimate (log intensity, higher = more binding, comparable within an allelic series)"
same,binding signal,HOXA4 [35],"9.82 upbm affinity estimate (log intensity, higher = more binding, comparable within an allelic series)"
same,binding signal,SHOX [4],"7.09 upbm affinity estimate (log intensity, higher = more binding, comparable within an allelic series)"
same,binding signal,HOXA4 [36],"9.8 upbm affinity estimate (log intensity, higher = more binding, comparable within an allelic series)"
same,binding signal,HOXA4 [37],"9.91 upbm affinity estimate (log intensity, higher = more binding, comparable within an allelic series)"
